Structures are written as SMILES. Results filed as inconclusive are left out. Entries that show only a call come without a potency. The source made the active and inactive calls. The call rests on the fitted dose curve; in most records, active means well fitted activation curve with a large enough effect; inconclusive means small, poorly fitted or top-dose-only effect; inactive means no such curve, though single readings can be large or run the other way.
Potency means the concentration at half of the fitted maximal effect.

The experiment deals with Relaxin receptor 1 (Homo sapiens) (UniProt Q9HBX9). In words: qHTS Assay for Agonists of the Relaxin Receptor RXFP1: RXFP1 Hit Validation. Further: nearly all actives have a fitted effect of over 65% in size.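 On activation: cAMP rise lowers the TR-FRET signal in lysed cells with PDE4 inhibitor present.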 As to conditions: HEK293T-RXFP1 cAMP TR-FRET, 30 min; series mostly up to 115 µM.
Chain of Relaxin receptor 1 (Homo sapiens) (Q9HBX9 whole entry, looked up): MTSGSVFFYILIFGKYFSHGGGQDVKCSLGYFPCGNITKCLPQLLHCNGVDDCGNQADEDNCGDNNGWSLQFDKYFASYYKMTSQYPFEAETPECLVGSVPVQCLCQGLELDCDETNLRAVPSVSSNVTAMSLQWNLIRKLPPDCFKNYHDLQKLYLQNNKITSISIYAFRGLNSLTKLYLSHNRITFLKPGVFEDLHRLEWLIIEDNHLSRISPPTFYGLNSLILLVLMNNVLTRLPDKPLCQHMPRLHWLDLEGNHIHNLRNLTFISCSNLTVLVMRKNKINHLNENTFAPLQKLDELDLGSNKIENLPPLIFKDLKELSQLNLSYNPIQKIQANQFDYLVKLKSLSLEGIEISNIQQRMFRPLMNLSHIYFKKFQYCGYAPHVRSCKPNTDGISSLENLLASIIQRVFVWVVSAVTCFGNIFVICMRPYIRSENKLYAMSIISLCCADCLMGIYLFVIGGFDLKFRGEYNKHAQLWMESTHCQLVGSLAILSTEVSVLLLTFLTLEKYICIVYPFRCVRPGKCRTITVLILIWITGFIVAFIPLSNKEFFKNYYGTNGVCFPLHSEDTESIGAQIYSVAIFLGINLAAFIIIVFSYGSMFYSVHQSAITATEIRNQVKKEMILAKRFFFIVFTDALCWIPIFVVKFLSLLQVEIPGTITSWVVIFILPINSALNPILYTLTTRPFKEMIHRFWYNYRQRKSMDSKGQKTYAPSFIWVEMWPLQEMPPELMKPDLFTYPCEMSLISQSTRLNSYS
For the compound `Cc1ccc(Cl)cc1NC(=O)CCCN1C(=O)c2cccnc2C1=O`, the Potency entry is “inactive”.

Consider `CCc1nnc(NC(=O)CSc2nc(C)nc3c2c(=O)n(C)c(=O)n3C)s1`, for which the Potency was 17.3 µM (active).

`O=C(Nc1ccccc1C(=O)O)c1ccc(NC(=O)C2CC2)cc1`: the Potency result was “inactive”.

In the case of `C=CCSc1nc2c(c(=O)[nH]1)C(C(C)C)C(C#N)=C(N)O2` (stereo unspecified), the Potency was 27.5 µM (active).

Regarding `Cc1cccc(C(=O)Nc2ccccc2C(=O)NCc2ccco2)c1`, the Potency result was “inactive”.

Take `COc1ccccc1CNC(=O)CCCc1nnc2n(C)c(=O)c3sccc3n12`: the Potency result is “inactive”.

Regarding `NC(=O)c1ccccc1NC(=O)CC12CC3CC(CC(C3)C1)C2`, the Potency entry is “inactive”.

Regarding `Cc1ccc(CN(C)C(=O)c2ccc3c(c2)NC(=O)CS3)o1`, the Potency result is “inactive”.

Take `COC(=O)Cn1cnc2c(C#N)c3n(c2c1=O)CCCC3`: the Potency was 24.5 µM (active).

Turning to `CCc1ccc2n(-c3ccc(OC)cc3)c([S-])c(C(=O)Nc3cc(C)cc(C)c3)[n+]2c1`, the Potency is 24.5 µM (active).

Turning to `CCOC(=O)/C(C#N)=C/c1c(N2CCN(CC)CC2)nc2c(C)cccn2c1=O`, the Potency entry was “inactive”.

As to `O=C(Nc1ccccc1C(=O)N1CCOCC1)c1ccco1`, the Potency entry was “inactive”.

As for `O=C(CSc1ccc2nnc(-c3ccncc3)n2n1)NCC1CCCO1` (stereo unspecified), the Potency entry was “inactive”.

Take `COCCNC(=O)NC(=O)COC(=O)C12CC3CC(CC(NC(C)=O)(C3)C1)C2`: the Potency entry was “inactive”.

For the compound `CCCc1nc(SCC(=O)NCC2CCCO2)c2c(=O)n(C)c(=O)n(C)c2n1` (stereo unspecified), the Potency entry was “inactive”.

On to `Cc1ccc(-c2ccc3nnc(SCC(=O)NCC4CCCO4)n3n2)cc1` (stereo unspecified), for which the Potency entry was “inactive”.

Turning to `O=C(Nc1ccccc1C(=O)NC1CCCCC1)c1ccco1`, the Potency result is “inactive”.

Turning to `CCOC(=O)c1sc(=NC(=O)c2ccc(S(=O)(=O)N(C)c3ccccc3)cc2)n(C)c1C`, the Potency is 19.4 µM (active).

On to `O=C(O)c1ccc(N2C(=O)c3cccc4c(C(=O)O)ccc(c34)C2=O)cc1`, for which the Potency entry is “inactive”.

With `CC1CCN(S(=O)(=O)c2ccc3nc(N4CCN(c5ccccc5)CC4)ccc3c2)CC1`, the Potency was 12.3 µM (active).

Take `O=C(Nc1ccccc1C(=O)N1CCN(c2ccccc2)CC1)c1ccco1`: the Potency entry was “inactive”.

`COc1ccc(NC(=O)CSc2nc(-c3ccc(C)cc3)cc(C(F)(F)F)c2C#N)cc1`: the Potency entry is “inactive”.

Turning to `CCOc1ccccc1NC(=O)CSc1ccc2nnc(-c3cccnc3)n2n1`, the Potency entry was “inactive”.

On to `COC(=O)CCNC(=O)Cn1cnc2sc3c(c2c1=O)CCCC3`, for which the Potency entry is “inactive”.

Turning to `CCN(CC)CCCN1C=C2C(=O)C(C)(OC(=O)C3CCCC3)C(=O)C=C2C=C1c1ccsc1` (stereo unspecified), the Potency entry is “inactive”.

As for `O=C(O)CCC(=O)N1CCN(c2nc(-c3ccccc3Cl)c3cc(Br)ccc3n2)CC1`, the Potency result was “inactive”.

With `Cc1cc2nc3ccc(=[N+](C)C)cc-3sc2cc1N`, the Potency entry was “inactive”.

Take `CN(Cc1ccccc1)C(=O)c1ccccc1NC(=O)c1ccco1`: the Potency result is “inactive”.

`CC(C)n1c(CN2CCN(C(=O)c3ccco3)CC2)nc2c1c(=O)n(C)c(=O)n2C`: the Potency entry is “inactive”.

With `NCCNC(=O)Cc1ccc(NC(=O)Cc2ccc(Nc3ncnc4c3ncn4[C@@H]3O[C@H](CO)[C@@H](O)[C@H]3O)cc2)cc1`, the Potency was 1.23 µM (active).

Regarding `Cc1cccc(N2C(=O)C(O)=C(C(=O)c3cccs3)C2c2ccc(C(C)C)cc2)n1` (stereo unspecified), the Potency result is “inactive”.

For the compound `CCN(CC)c1ccc(S(=O)(=O)N2CCOCC2)cc1NC(=O)CSc1nncn1C`, the Potency is 12.3 µM (active).

Consider `CCCC(=O)Nc1ncnc2c1ncn2[C@@H]1O[C@@H]2OP(=O)(O)OC[C@H]2[C@H]1OC(=O)CCC`, for which the Potency was 0.346 µM (active).

In the case of `Cc1nn(CC(=O)NCCN2CCOCC2)c(=O)c2cc3sccc3n12`, the Potency result was “inactive”.

In the case of `CC(C)n1cnc2c(N(C)c3cccc(Cl)c3)nc(N(CCO)CCO)nc21`, the Potency entry is “inactive”.

For `Cc1cccc(-c2nnc(SCC(=O)NC3CC3)n2C)c1`, the Potency entry was “inactive”.
